From PubChem BioAssay
For some assays here: Potency and affinity values are given separately. Active and inactive are the calls of the source. Unless noted, no rule for the calls is given here.

Legend:
[1] = antimalarial activity against Dd2 strain (AID 2302;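 active = growth inhibition above 50% at the single 2 µM test dose, taken to imply half-maximal potency below 2 µM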;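 also: 0% = DMSO untreated growth and 100% = chloroquine plus artemisinin killed control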); settings: P. falciparum Dd2 in RBCs, LDH growth readout, 72 h; at 2 µM; active compounds read high
[2] = human hepatoma cell viability loss – ATP luminescence, cytotoxicity control for P. falciparum antimalarial project, primary screen (AID 2303;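 active = inhibition above 50%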;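 also: 0% = DMSO wells and 100% = digitonin-killed cells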); settings: HepG2 viability, 24-48 h, at 10 µM, active compounds read high
[3] = biological target: L-lactate dehydrogenase (Plasmodium falciparum (isolate CDC / Honduras)) (UniProt Q27743); assay: PfLDH activity inhibition – cell lysate, 3D7 strain, counter-screen for P. falciparum growth inhibition project (AID 2304);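 also: 0% = vehicle and 100% = reference inhibitor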; settings: P. falciparum 3D7 crude extract, LDH APAD/NBT absorbance; at 2 µM; active compounds read high
[4] = inhibition of 3D7 malaria parasite growth – strain 3D7 (AID 2306);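 also: 0% = DMSO wells and 100% = chloroquine plus artemisinin control wells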; settings: P. falciparum 3D7 erythrocytic growth, LDH absorbance, 72 h; at 2 µM; active compounds read high
[5] = biological target: Calcium-dependent protein kinase 1 (Plasmodium falciparum (isolate 3D7)) (UniProt P62344); assay: PfCDPK1 kinase inhibitors, biochemical, TCAMS library (AID 1159585; cut-off not given, nearly all actives have IC50 up to about 0.98 µM;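 also: inhibitors leave more ATP so luminescence rises with inhibition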); settings: recombinant PfCDPK1, Kinase-Glo ATP depletion luminescence
[6] = biological target: Plasmodium falciparum protein kinase 6 (PK6, PF3D7_1337100) (UniProt Q8IDW1); assay: PfPK6 kinase inhibitors, biochemical, TCAMS library (AID 1159586); settings: recombinant PfPK6, Kinase-Glo ATP depletion luminescence
[7] = biological target: Protein kinase 7 (PK7), Plasmodium falciparum 3D7 (PF3D7_0213400) (UniProt Q7YTF7); assay: inhibition of Plasmodium PK7 catalytic activity – biochemical, TCAMS antimalarial set, Kinase-Glo luminescence (AID 1159587); settings: recombinant PfPK7, Kinase-Glo ATP depletion luminescence
[8] = biological target: Calcium-dependent protein kinase 4 (Plasmodium falciparum (isolate 3D7)) (UniProt Q8IBS5); assay: PfCDPK4 kinase inhibitors, biochemical, TCAMS library (AID 1159588; cut-off not given, nearly all actives have IC50 up to about 0.91 µM); settings: recombinant PfCDPK4, Kinase-Glo ATP depletion luminescence
Chain of Calcium-dependent protein kinase 4 (Plasmodium falciparum (isolate 3D7)) (Q8IBS5 whole entry, looked up): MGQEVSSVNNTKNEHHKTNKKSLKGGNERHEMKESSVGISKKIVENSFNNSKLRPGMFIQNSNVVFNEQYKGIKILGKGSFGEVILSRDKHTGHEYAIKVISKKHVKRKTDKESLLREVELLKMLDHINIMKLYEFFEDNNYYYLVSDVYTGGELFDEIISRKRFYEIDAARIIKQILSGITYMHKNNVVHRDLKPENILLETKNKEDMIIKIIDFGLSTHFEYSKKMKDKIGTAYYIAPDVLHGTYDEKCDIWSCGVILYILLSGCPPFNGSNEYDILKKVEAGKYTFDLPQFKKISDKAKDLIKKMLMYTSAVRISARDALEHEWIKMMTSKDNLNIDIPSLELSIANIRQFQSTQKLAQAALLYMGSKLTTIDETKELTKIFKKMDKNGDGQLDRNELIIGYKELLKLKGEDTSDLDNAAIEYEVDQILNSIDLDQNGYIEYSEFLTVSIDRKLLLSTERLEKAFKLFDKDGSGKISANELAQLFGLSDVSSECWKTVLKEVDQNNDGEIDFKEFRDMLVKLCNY

Chain of Protein kinase 7 (PK7), Plasmodium falciparum 3D7 (PF3D7_0213400) (Q7YTF7 1-343): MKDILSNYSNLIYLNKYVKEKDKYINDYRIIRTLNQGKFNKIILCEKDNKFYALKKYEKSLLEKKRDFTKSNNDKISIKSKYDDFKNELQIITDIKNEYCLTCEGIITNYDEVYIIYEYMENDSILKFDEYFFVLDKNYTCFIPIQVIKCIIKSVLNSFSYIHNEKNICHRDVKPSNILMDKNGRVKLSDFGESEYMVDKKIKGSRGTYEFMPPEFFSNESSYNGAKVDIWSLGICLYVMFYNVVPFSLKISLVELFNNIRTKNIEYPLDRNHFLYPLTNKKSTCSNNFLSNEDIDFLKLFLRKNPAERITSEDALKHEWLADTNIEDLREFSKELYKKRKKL
Chain of L-lactate dehydrogenase (Plasmodium falciparum (isolate CDC / Honduras)) (Q27743 whole entry, looked up): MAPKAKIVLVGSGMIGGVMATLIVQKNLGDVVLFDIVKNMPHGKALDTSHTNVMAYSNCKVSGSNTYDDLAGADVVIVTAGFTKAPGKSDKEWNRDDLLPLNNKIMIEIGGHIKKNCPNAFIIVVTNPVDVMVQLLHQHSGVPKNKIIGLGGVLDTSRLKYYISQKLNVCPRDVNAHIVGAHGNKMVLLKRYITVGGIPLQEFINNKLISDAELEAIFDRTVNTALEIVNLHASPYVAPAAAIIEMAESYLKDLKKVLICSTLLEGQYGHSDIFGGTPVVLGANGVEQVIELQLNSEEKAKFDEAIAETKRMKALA
Chain of Calcium-dependent protein kinase 1 (Plasmodium falciparum (isolate 3D7)) (P62344 whole entry, looked up): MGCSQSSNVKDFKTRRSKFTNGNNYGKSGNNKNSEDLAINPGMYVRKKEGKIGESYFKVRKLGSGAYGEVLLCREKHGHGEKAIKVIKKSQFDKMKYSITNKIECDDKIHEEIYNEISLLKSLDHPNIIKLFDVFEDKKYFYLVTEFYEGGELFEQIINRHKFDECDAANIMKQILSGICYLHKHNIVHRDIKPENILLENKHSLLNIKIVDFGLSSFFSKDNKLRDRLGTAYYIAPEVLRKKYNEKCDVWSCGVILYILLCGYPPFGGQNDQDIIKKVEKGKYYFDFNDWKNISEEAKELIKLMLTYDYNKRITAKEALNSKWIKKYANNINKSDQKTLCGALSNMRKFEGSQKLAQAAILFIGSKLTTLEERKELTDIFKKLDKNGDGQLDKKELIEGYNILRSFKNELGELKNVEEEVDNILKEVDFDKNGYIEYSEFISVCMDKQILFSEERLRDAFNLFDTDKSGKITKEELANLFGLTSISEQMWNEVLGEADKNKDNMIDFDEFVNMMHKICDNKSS
Chain of Plasmodium falciparum protein kinase 6 (PK6, PF3D7_1337100) (Q8IDW1 1-305): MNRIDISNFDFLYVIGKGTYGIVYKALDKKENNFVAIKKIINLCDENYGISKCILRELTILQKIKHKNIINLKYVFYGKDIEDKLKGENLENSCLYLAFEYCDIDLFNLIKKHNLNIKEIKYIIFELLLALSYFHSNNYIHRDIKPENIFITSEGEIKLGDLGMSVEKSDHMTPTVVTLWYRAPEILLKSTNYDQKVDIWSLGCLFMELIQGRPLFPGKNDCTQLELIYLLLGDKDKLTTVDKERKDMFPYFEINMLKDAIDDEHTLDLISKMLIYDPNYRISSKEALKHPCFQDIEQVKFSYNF

CCCNC(=O)C1CCN(C(c2ccc(Cl)cc2)c2ccc(Cl)cc2)CC1
active: growth inhibition [1] 96% | growth inhibition [4] 98%
inactive: inhibition [2] 7% | inhibition [3] 4% | outcome [5] | outcome [6] | outcome [7] | outcome [8]

CN(CCCc1c[nH]c2ccccc12)CCC1CCC(NC(=O)/C=C/c2ccc(Cl)c(Cl)c2)CC1 (stereo not given)
active: growth inhibition [1] 63% | growth inhibition [4] 99%
inactive: inhibition [2] 38% | inhibition [3] -3% | outcome [5] | outcome [6] | outcome [7] | outcome [8]

Cc1cc(N[C@@H](CC(C)C)C(=O)NCCOc2ccccc2)nc(NCCc2ccccc2)n1
inactive: growth inhibition [1] 29% | inhibition [2] 13% | inhibition [3] -1% | outcome [5] | outcome [6] | outcome [7] | outcome [8]
active: growth inhibition [4] 94%

Cc1cccc2[nH]c(-c3ccc(-c4ccc(NC(=O)C(C)CN(C)C)cc4)cc3)nc12 (stereo not given)
inactive: inhibition [2] 18% | inhibition [3] -6% | outcome [5] | outcome [6] | outcome [7] | outcome [8]
active: growth inhibition [1] 99% | growth inhibition [4] 99%

CCN(CC)c1ccc2nc(N)nc(N)c2c1Cl
inactive: growth inhibition [1] 1% | inhibition [3] -5% | outcome [5] | outcome [6] | outcome [7] | outcome [8]
active: inhibition [2] 62% | growth inhibition [4] 92%

COc1cc2nc(NCCn3cccn3)nc(NCCc3ccccc3)c2cc1OC
active: growth inhibition [1] 100% | growth inhibition [4] 102%
inactive: inhibition [2] 12% | inhibition [3] -3% | outcome [5] | outcome [6] | outcome [7] | outcome [8]

CCCCCN1CCC(NS(=O)(=O)c2cccc(C(=O)Nc3cccc(C(F)(F)F)c3)c2)C1 (stereo not given)
inactive: growth inhibition [1] 17% | inhibition [2] 25% | inhibition [3] -5% | outcome [5] | outcome [6] | outcome [7] | outcome [8]
active: growth inhibition [4] 86%

CC(C)N1CCC(N(Cc2ccc(-c3ccc(Cl)cc3)cc2)C(=O)Cn2c(CCc3cccc(F)c3F)nc(=O)c3ccccc32)CC1
inactive: inhibition [3] 5% | outcome [5] | outcome [6] | outcome [7] | outcome [8]
active: growth inhibition [1] 70% | inhibition [2] 61% | growth inhibition [4] 86%

COc1cc2nc(Cl)nc(Nc3ccncc3)c2cc1OC
inactive: growth inhibition [1] 33% | inhibition [2] 11% | inhibition [3] -2% | outcome [5] | outcome [6] | outcome [7] | outcome [8]
active: growth inhibition [4] 86%

CCN(CC)CCOc1ccc(NC(=O)c2oc3ccccc3c2C=Cc2ccccc2)cc1
active: growth inhibition [1] 54% | inhibition [2] 51% | growth inhibition [4] 98%
inactive: inhibition [3] -2% | outcome [5] | outcome [6] | outcome [7] | outcome [8]

CCCC[C@H](NC(=O)OC(C)(C)C)C(=O)Nc1ccc(Cc2ccc(NC(=O)[C@H](CCCC)NC(=O)OC(C)(C)C)cc2)cc1
inactive: inhibition [2] 5% | inhibition [3] 3% | outcome [5] | outcome [6] | outcome [7] | outcome [8]
active: growth inhibition [1] 71% | growth inhibition [4] 95%

O=C(Cc1cnc[nH]1)Nc1cccc(-c2cccc(-c3nc4ccc(C(F)(F)F)cc4[nH]3)c2)c1
active: growth inhibition [1] 101% | growth inhibition [4] 102%
inactive: inhibition [2] 35% | inhibition [3] -3% | outcome [5] | outcome [6] | outcome [7] | outcome [8]

Cc1c(CNCCCNc2cc(=O)c3ccccc3[nH]2)sc(/C=N/O)c1Br
active: growth inhibition [4] 82%
inactive: growth inhibition [1] -2% | inhibition [2] 0% | inhibition [3] 6% | outcome [5] | outcome [6] | outcome [7] | outcome [8]

Cc1c(-c2cccc(C(C)(C)NC3CCN(Cc4ccccc4)CC3)c2)cnc(N)c1C
inactive: growth inhibition [1] 39% | inhibition [2] 14% | inhibition [3] -6% | outcome [5] | outcome [6] | outcome [7] | outcome [8]
active: growth inhibition [4] 100%

Cc1ccc(S(=O)(=O)NC2CCN(CCNC(=O)Nc3cc(C)nc4ccccc34)C2)cc1 (stereo not given)
active: growth inhibition [4] 97%
inactive: growth inhibition [1] 42% | inhibition [2] -2% | inhibition [3] -3% | outcome [5] | outcome [6] | outcome [7] | outcome [8]

Clc1ccc2c(N3CCCNCC3)ccnc2c1
active: growth inhibition [1] 99% | growth inhibition [4] 100%
inactive: inhibition [2] 11% | inhibition [3] -1% | outcome [5] | outcome [6] | outcome [7] | outcome [8]

N#Cc1ccc(-c2ccc(OCC(O)CN3CCCN(Cc4cccc(O)c4Cl)CC3)cc2)cc1 (stereo not given)
active: growth inhibition [1] 66% | growth inhibition [4] 98%
inactive: inhibition [2] 3% | inhibition [3] -6% | outcome [5] | outcome [6] | outcome [7] | outcome [8]

O=C(NC1CCN(c2ccnc3cc(Cl)ccc23)C1)c1ccc(C(F)(F)F)cc1 (stereo not given)
inactive: inhibition [2] 37% | inhibition [3] 4% | outcome [5] | outcome [6] | outcome [7] | outcome [8]
active: growth inhibition [1] 57% | growth inhibition [4] 101%

Cc1ccc(C2CCN(CCCCNC(=O)c3ccc(-c4ccc(C(F)(F)F)cc4)cc3)CC2)c(O)c1
inactive: growth inhibition [1] 49% | inhibition [3] -2% | outcome [5] | outcome [6] | outcome [7] | outcome [8]
active: inhibition [2] 92% | growth inhibition [4] 100%

Cc1ccc2nc(Nc3ccc(Nc4nc5ccc(C)cc5[nH]4)c(C)c3)[nH]c2c1
inactive: inhibition [2] 12% | inhibition [3] 6% | outcome [5] | outcome [6] | outcome [7] | outcome [8]
active: growth inhibition [1] 94% | growth inhibition [4] 99%

c1ccc(C(c2ccccc2)N2CCN(C(c3cccnc3)c3nnnn3C3CCCC3)CC2)cc1 (stereo not given)
active: growth inhibition [1] 59% | growth inhibition [4] 83%
inactive: inhibition [2] 4% | inhibition [3] 0% | outcome [5] | outcome [6] | outcome [7] | outcome [8]

COc1ccc(Nc2nccc(NCCNC(=O)c3cc4ccccc4s3)n2)cc1
inactive: growth inhibition [1] 7% | inhibition [2] 6% | inhibition [3] -1% | outcome [5] | outcome [6] | outcome [7] | outcome [8]
active: growth inhibition [4] 98%

N#Cc1ccc2c(c1)CCN(CCC1CCC(NC(=O)Nc3ccnc4ccccc34)CC1)C2 (stereo not given)
inactive: inhibition [2] 38% | inhibition [3] 2% | outcome [5] | outcome [6] | outcome [7] | outcome [8]
active: growth inhibition [1] 77% | growth inhibition [4] 104%

COc1ccc2nccc([C@@H](O)CN3CCC(NC(=O)/C=C/c4cccc(C)c4)CC3)c2c1
inactive: growth inhibition [1] 28% | inhibition [2] 16% | inhibition [3] -2% | outcome [5] | outcome [6] | outcome [7] | outcome [8]
active: growth inhibition [4] 84%

Fc1cccc(Nc2nc(NCc3ccc(OCc4ccccc4)cc3)nc(Nc3cccc(F)c3)n2)c1
active: growth inhibition [4] 84%
inactive: growth inhibition [1] 14% | inhibition [2] 5% | inhibition [3] 1% | outcome [5] | outcome [6] | outcome [7] | outcome [8]

CCNC[C@@H](O)[C@H](Cc1ccccc1)NC(=O)c1cc2c3c(c1)c(CC)cn3CCS(=O)(=O)N2C
active: growth inhibition [1] 65% | growth inhibition [4] 99%
inactive: inhibition [2] 0% | inhibition [3] -4% | outcome [5] | outcome [6] | outcome [7] | outcome [8]

c1cc(OCCN2CCCC2)ccc1CNC1CCN(CC2CCCCC2)CC1
inactive: inhibition [2] 15% | inhibition [3] 5% | outcome [5] | outcome [6] | outcome [7] | outcome [8]
active: growth inhibition [1] 54% | growth inhibition [4] 101%

O=C(Nc1ccc(Cl)cc1)Nc1ccc(OCC(O)CN2CCCCC2)cc1 (stereo not given)
inactive: growth inhibition [1] 13% | inhibition [2] 18% | inhibition [3] -1% | outcome [5] | outcome [6] | outcome [7] | outcome [8]
active: growth inhibition [4] 83%

O=C(NCCN1CCCC1)c1ccc(-c2cccc(-c3nc4ccc(F)cc4[nH]3)c2)cc1
inactive: growth inhibition [1] 2% | inhibition [2] 29% | inhibition [3] 1% | outcome [5] | outcome [6] | outcome [7] | outcome [8]
active: growth inhibition [4] 100%

COc1ccc2nccc(N(C)CC3(O)CCC(NCc4ccc5c(n4)NC(=O)CS5)CC3)c2n1 (stereo not given)
active: growth inhibition [4] 98%
inactive: growth inhibition [1] 23% | inhibition [2] 1% | inhibition [3] -1% | outcome [5] | outcome [6] | outcome [7] | outcome [8]

CC(C)(CNCc1cccc(Oc2cccc(C(F)(F)F)c2)c1)c1nc(-c2ccc(Cl)c(O)c2)c(-c2ccnc(N)n2)[nH]1
inactive: inhibition [2] 23% | inhibition [3] 2% | outcome [5] | outcome [6] | outcome [7] | outcome [8]
active: growth inhibition [1] 98% | growth inhibition [4] 99%

CCCOc1ccc(OCCCON2C(N)=NC(N)=NC2(C)C)cc1
inactive: inhibition [3] 5% | outcome [5] | outcome [6] | outcome [7] | outcome [8]
active: growth inhibition [1] 94% | inhibition [2] 59% | growth inhibition [4] 96%

NC(=O)N1CCN(Cc2ccc(Br)cc2)CC1
active: inhibition [2] 83% | growth inhibition [4] 96%
inactive: growth inhibition [1] 0% | inhibition [3] -5% | outcome [5] | outcome [6] | outcome [7] | outcome [8]

CC(=O)Nc1ccc(OCCN(CC(C)C)c2ccc(C(F)(F)F)c(C#N)c2)c(Cl)c1
active: growth inhibition [1] 95% | growth inhibition [4] 96%
inactive: inhibition [2] 13% | inhibition [3] 2% | outcome [5] | outcome [6] | outcome [7] | outcome [8]

COc1ccc2nccc(N3CCN(CCNCc4ccc5c(n4)NC(=O)CO5)CC3)c2c1
inactive: growth inhibition [1] 5% | inhibition [2] 18% | inhibition [3] 5% | outcome [5] | outcome [6] | outcome [7] | outcome [8]
active: growth inhibition [4] 92%

Cc1ccc(S(=O)(=O)N(CCCN2CCN(C)CC2)Cc2csc(-c3ccc(CNCc4ccccc4)cc3)n2)cc1
inactive: inhibition [2] 15% | inhibition [3] 3% | outcome [5] | outcome [6] | outcome [7] | outcome [8]
active: growth inhibition [1] 90% | growth inhibition [4] 97%

Nc1ncc(-c2ccc3[nH]ccc3c2)c2ccc(-c3ccncc3)cc12
active: growth inhibition [1] 100% | growth inhibition [4] 100%
inactive: inhibition [2] 42% | inhibition [3] -6% | outcome [5] | outcome [6] | outcome [7] | outcome [8]

C=CCc1cccc(OC)c1OCCCON1C(N)=NC(N)=NC1(C)C
active: growth inhibition [1] 95% | inhibition [2] 58% | growth inhibition [4] 94%
inactive: inhibition [3] -1% | outcome [5] | outcome [6] | outcome [7] | outcome [8]

O=C(NC(NC(=S)Nc1ccc([N+](=O)[O-])cc1)C(Cl)(Cl)Cl)c1cccc(Cl)c1 (stereo not given)
inactive: inhibition [2] 24% | inhibition [3] 0% | outcome [5] | outcome [6] | outcome [7] | outcome [8]
active: growth inhibition [1] 100% | growth inhibition [4] 97%

COc1ccc2nccc(N3CCN(CCNCc4ccc5c(n4)NC(=O)CO5)CC3)c2n1
active: growth inhibition [4] 98%
inactive: growth inhibition [1] 12% | inhibition [2] 10% | inhibition [3] 1% | outcome [5] | outcome [6] | outcome [7] | outcome [8]
